Columns and labels:
Assay in all cases: log2 ratio of Biotin-Ahx-Ub-VS probe labelling (fragment/DMSO); higher = less target engagement (more negative = stronger competition), active = hit call of the paper (q ≤ 0.05, log2 ratio ≤ -1)
Conditions in all cases: compound concentration: 200 uM; treatment time: 3 h
USP19 = biological target: T1, USP19 (UniProt O94966)
T1 sequence (whole entry): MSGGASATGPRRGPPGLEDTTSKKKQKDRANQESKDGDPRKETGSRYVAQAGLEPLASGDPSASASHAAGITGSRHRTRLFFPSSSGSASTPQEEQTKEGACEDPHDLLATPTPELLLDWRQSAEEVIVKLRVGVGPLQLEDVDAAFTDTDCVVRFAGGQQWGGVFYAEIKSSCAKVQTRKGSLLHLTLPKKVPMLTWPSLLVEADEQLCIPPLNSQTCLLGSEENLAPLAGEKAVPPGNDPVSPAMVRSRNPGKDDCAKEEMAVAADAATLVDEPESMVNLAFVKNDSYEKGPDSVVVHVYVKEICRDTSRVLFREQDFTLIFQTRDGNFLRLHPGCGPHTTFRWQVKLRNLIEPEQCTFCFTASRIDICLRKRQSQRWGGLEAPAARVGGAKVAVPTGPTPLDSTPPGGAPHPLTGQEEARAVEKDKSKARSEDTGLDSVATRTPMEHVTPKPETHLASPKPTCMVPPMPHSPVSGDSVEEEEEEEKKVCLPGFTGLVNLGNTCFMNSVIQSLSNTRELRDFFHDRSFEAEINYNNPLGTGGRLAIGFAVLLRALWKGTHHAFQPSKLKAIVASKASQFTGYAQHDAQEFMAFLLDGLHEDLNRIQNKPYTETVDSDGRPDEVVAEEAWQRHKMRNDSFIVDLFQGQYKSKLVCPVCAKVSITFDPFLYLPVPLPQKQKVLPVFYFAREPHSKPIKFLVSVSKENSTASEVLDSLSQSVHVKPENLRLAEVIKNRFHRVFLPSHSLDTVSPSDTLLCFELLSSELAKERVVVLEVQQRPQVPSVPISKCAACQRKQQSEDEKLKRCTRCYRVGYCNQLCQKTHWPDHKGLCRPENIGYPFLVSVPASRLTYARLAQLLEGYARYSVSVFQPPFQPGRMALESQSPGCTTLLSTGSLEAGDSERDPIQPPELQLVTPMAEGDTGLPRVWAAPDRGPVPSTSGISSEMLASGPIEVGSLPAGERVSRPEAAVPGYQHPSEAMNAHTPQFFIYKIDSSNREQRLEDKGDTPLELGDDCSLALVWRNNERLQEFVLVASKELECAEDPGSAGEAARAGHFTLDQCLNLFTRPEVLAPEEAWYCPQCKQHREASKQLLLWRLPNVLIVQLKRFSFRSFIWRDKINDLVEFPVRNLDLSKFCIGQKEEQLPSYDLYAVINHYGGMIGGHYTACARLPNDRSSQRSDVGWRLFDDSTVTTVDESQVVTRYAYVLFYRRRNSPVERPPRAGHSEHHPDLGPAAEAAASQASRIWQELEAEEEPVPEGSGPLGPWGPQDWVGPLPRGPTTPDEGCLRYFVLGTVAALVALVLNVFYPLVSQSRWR
Summary of the method: (§1)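 Labelling with Biotin-Ahx-Ub-VS (0.5 µM final, 1 h) followed a 3 h triplicate treatment of HEK293T lysate (495 µg per sample, Tris/CHAPS/IGEPAL buffer with protease inhibitors) with fragment at 200 µM or vehicle. Labelled DUBs were NeutrAvidin-enriched, digested with LysC and trypsin, and run by diaPASEF LC-MS/MS. The values, average log2 fragment/vehicle ratios by unpaired t-test, come from global-median-normalised Spectronaut label-free quantities. Proteins with ≥2 unique peptides were used.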

USP22 = biological target: T2, USP22 (UniProt Q9UPT9)
T2 sequence (whole entry): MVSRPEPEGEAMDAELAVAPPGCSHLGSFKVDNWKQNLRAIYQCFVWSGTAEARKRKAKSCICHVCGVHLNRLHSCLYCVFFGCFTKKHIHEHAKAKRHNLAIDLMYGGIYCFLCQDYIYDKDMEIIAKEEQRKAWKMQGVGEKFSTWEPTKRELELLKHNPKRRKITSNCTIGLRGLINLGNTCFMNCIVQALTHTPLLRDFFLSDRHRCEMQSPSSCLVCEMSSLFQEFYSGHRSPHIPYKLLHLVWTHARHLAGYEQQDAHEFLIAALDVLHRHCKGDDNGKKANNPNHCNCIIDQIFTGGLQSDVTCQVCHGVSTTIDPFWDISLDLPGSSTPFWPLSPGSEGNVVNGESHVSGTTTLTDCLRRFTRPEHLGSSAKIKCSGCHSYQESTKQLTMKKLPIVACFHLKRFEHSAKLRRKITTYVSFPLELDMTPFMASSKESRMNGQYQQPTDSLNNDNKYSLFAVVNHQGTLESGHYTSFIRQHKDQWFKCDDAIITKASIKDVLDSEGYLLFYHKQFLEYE
Summary of the method: as §1

USP24 = USP24 (UniProt Q9UPU5)
USP24, sequence (Q9UPU5 whole entry): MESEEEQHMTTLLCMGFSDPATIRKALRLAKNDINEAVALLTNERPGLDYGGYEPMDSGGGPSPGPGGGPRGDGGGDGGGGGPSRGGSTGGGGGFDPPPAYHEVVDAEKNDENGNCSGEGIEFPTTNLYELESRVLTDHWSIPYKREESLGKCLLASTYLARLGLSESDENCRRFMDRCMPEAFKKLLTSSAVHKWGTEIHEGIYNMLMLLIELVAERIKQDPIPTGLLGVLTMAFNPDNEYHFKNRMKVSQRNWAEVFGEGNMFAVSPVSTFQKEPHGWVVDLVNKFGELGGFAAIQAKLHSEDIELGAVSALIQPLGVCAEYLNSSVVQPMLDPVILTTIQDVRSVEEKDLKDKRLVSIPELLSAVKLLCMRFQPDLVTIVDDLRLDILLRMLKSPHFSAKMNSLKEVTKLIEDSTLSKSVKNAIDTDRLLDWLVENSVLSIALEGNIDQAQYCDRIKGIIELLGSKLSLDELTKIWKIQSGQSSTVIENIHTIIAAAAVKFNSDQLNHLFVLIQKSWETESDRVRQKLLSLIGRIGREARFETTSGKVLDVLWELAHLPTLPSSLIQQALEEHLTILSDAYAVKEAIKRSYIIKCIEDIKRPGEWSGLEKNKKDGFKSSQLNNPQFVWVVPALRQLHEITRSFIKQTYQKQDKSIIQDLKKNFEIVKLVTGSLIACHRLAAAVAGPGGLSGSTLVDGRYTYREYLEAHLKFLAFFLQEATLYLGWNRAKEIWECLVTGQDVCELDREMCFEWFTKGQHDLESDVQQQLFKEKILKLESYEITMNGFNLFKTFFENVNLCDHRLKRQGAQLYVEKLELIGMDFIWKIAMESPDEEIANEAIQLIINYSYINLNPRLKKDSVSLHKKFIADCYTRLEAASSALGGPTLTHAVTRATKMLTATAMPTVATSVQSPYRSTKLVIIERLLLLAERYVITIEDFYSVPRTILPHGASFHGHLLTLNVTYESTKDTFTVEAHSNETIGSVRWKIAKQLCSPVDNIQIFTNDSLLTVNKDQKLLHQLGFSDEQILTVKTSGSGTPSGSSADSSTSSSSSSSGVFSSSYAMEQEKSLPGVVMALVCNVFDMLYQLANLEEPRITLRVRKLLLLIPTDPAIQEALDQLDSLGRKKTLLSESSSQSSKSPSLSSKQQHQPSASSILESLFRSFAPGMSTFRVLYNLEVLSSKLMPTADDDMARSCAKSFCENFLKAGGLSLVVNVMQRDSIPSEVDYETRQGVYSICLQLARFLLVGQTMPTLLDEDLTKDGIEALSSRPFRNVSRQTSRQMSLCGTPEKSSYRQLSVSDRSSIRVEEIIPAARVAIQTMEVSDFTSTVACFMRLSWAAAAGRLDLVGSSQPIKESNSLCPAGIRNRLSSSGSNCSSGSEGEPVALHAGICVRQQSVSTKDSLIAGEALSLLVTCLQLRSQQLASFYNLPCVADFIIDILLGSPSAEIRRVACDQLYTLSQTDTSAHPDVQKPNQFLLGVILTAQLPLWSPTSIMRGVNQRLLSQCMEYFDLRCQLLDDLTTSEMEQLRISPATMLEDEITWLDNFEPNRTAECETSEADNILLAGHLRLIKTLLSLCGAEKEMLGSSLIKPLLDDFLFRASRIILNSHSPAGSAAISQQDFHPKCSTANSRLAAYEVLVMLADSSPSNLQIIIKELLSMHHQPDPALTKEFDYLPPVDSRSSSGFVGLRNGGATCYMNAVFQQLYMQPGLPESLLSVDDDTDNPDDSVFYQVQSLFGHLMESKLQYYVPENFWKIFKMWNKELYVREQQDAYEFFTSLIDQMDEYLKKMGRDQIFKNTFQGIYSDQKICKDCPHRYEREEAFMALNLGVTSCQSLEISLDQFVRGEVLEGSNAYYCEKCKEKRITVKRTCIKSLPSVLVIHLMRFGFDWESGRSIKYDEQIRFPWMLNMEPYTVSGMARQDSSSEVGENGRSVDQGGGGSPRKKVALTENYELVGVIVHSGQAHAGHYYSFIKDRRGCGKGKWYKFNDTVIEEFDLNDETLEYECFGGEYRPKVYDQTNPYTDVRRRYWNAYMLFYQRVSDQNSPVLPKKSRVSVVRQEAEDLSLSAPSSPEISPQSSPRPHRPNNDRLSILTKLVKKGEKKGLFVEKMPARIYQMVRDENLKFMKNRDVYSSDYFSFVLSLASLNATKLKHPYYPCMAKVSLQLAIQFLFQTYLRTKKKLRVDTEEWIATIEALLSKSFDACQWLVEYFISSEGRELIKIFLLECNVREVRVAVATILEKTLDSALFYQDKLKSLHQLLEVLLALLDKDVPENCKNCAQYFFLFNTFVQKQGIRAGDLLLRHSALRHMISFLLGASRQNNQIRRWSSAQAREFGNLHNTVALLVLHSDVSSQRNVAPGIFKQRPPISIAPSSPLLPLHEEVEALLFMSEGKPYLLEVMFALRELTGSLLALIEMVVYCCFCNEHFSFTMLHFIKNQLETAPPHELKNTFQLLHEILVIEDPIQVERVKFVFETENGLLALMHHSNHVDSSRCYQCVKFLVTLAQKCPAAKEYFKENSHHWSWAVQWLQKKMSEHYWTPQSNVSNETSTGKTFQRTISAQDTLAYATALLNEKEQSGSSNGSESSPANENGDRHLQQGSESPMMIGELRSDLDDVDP
Summary of the method: as §1

USP25 = biological target: T3, USP25 (UniProt Q9UHP3)
T3 sequence (whole entry): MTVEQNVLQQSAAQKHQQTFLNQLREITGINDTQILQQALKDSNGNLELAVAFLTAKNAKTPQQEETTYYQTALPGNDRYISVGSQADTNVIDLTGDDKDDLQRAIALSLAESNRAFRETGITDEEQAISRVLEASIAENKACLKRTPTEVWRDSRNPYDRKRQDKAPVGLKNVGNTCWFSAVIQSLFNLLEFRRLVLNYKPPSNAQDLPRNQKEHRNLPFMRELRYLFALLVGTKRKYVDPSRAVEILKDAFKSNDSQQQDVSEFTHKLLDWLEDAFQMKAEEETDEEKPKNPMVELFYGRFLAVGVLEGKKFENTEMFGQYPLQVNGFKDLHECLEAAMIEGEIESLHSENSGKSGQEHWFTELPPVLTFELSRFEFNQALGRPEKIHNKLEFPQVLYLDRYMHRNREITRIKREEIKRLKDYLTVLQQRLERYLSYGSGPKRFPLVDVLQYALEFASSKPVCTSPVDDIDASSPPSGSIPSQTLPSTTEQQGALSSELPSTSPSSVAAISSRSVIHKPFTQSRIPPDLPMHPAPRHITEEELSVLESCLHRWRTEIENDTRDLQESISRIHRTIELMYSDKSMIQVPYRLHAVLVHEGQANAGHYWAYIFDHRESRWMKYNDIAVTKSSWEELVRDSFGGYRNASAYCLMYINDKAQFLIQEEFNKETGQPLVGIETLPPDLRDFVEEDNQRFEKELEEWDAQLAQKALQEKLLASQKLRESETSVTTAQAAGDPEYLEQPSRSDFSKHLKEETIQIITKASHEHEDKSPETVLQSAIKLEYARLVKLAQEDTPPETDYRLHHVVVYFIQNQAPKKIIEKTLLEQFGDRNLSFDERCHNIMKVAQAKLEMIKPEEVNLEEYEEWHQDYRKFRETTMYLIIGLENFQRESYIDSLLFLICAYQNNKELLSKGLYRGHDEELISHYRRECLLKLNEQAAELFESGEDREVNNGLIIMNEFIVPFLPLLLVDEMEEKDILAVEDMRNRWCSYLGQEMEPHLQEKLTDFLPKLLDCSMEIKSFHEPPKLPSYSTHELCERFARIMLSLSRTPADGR
Summary of the method: as §1

USP28 = biological target: T4, USP28 (UniProt Q96RU2)
T4 sequence (whole entry): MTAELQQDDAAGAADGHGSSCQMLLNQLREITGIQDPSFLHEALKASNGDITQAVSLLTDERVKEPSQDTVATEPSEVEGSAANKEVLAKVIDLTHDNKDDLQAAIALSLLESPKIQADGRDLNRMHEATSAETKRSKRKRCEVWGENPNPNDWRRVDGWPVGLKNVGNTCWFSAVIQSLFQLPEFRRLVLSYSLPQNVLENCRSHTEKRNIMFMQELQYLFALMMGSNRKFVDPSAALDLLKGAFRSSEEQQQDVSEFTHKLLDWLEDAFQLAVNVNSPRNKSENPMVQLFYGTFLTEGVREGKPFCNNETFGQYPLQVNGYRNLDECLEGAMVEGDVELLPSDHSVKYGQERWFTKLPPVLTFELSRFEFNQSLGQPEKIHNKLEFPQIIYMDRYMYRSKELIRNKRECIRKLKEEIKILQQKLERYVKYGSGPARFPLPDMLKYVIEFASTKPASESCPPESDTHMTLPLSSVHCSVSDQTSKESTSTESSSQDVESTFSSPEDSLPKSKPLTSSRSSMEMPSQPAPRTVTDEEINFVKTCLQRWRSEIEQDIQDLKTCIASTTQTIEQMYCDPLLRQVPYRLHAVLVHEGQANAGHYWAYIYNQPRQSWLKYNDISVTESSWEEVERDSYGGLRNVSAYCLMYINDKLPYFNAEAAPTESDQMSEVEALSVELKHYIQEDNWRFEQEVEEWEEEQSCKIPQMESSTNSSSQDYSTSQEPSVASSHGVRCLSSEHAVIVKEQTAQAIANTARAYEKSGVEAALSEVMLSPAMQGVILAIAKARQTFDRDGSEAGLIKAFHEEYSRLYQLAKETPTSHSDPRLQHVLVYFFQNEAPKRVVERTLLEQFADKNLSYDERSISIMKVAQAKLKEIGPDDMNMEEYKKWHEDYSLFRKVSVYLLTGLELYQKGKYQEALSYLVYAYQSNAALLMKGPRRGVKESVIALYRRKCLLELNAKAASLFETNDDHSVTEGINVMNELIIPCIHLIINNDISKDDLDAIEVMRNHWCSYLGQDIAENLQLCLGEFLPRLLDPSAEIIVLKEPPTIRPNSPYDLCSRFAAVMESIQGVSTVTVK
Summary of the method: as §1

Measured: log2 ratio of Biotin-Ahx-Ub-VS probe labelling

Cc1ccn2cc(CNC(=O)CCl)nc2c1.Cl
inactive: USP19 -0.148 | USP22 -0.112 | USP24 -0.106 | USP25 -0.398 | USP28 -0.272
